Experimental data from PubChem BioAssay (Tox21).
Several values for one entry are separate records, joined by “and”; a condition that tells them apart may be missing. Equal values may be shown once. Inconclusive results are not listed. Entries that show only a call come without a potency. Some structures have more than one record in an assay (separate samples or runs), and their calls can disagree. Activity calls are given as the source filed them. The call rests on the fitted dose curve; in most records, active means well fitted curve in the direction sought with a large enough effect in the repeat runs; inconclusive means weak or mixed curves; inactive means no such curve, though single readings can be large; an effect the other way counts as inactive or inconclusive.

Experiments:
[1] = qHTS RealTime-Glo MT Cell Viability Assay in HepG2 cells - 40 hour (AID 1224870); further: nearly all actives have a fitted effect of over 50% in size
Method in brief: (§1)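 HepG2 cells mixed with RealTime-Glo MT reagents (NanoLuc plus cell-permeant prosubstrate) were seeded at 600 cells/well, incubated 5 h at 37 C/5% CO2, then pinned with compounds in DMSO; nonlytic luminescence tracked viability during 40 h treatment.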

[2] = A CellTox Green Cytotoxicity Assay to monitor cytotoxicity in HEK293 cells - 40 hour (AID 1224871); further: nearly all actives have a fitted effect of over 45% in size; further: potency means the concentration at half of the fitted maximal effect
Method in brief: (§2)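 Cytotoxicity was tracked continuously in HEK293 cells by a DNA-binding dye excluded from viable cells. Compounds were transferred in DMSO 5 h after seeding; fluorescence was recorded at intervals up to 40 h.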

[3] = qHTS RealTime-Glo MT Cell Viability Assay in HEK293 cells - 16 hour (AID 1224872); further: top concentration of the series differs between compounds; nearly all actives have a fitted effect of over 50% in size
Method in brief: (§3)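 Reads taken at 0, 8, 16, 24, 32 and 40 h from the same wells. HEK293 cells (600/well) carried RealTime-Glo reagents from seeding, with compound added after a 5 h settle at 37 C.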

[4] = qHTS RealTime-Glo MT Cell Viability Assay in HepG2 cells - 8 hour (AID 1224873); further: nearly all actives have a fitted effect of over 55% in size
Method in brief: as §1

[5] = qHTS RealTime-Glo MT Cell Viability Assay in HEK293 cells - 40 hour (AID 1224874); details: RealTime-Glo luminescence; max response: stronger effect = lower value; further: nearly all actives have a fitted effect of over 50% in size
Method in brief: (§4)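 Nonlytic bioluminescent viability monitoring. HEK293 at 600 cells/well with reagent; 5 h settle; compound transfer by pintool; plates held at 37 C and read at set time points.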

[6] = A CellTox Green Cytotoxicity Assay to monitor cytotoxicity in HEK293 cells - 24 hour (AID 1224875); further: series mostly up to about 77 µM; nearly all actives have a fitted effect of over 45% in size
Method in brief: as §2

[7] = A CellTox Green Cytotoxicity Assay to monitor cytotoxicity in HepG2 cells - 16 hour (AID 1224876); further: nearly all actives have a fitted effect of over 45% in size; further: potency means the concentration at half of the fitted maximal effect
Method in brief: (§5)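 Real-time, homogeneous cytotoxicity readout: dead-cell DNA staining by CellTox Green in HepG2 monolayers, fluorescence measured at timed intervals up to 40 h of continuous compound exposure.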

[8] = qHTS RealTime-Glo MT Cell Viability Assay in HepG2 cells - 32 hour (AID 1224877); further: nearly all actives have a fitted effect of over 55% in size
Method in brief: (§6)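 HepG2 suspension premixed with RealTime-Glo reagents is plated at 600 cells per well and left 5 h at 37 C/5% CO2. Compounds in DMSO then go in, and bioluminescence reflecting viable cell number is recorded over 40 h.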

[9] = A CellTox Green Cytotoxicity Assay to monitor cytotoxicity in HepG2 cells - 24 hour (AID 1224878); further: nearly all actives have a fitted effect of over 45% in size; further: potency means the concentration at half of the fitted maximal effect
Method in brief: as §5

[10] = A CellTox Green Cytotoxicity Assay to monitor cytotoxicity in HepG2 cells - 40 hour (AID 1224879); further: nearly all actives have a fitted effect of over 40% in size; further: potency means the concentration at half of the fitted maximal effect
Method in brief: as §5

[11] = qHTS RealTime-Glo MT Cell Viability Assay in HEK293 cells - 0 hour (AID 1224880)
Method in brief: as §4

[12] = A CellTox Green Cytotoxicity Assay to monitor cytotoxicity in HEK293 cells - 32 hour (AID 1224881); further: nearly all actives have a fitted effect of over 40% in size; further: potency means the concentration at half of the fitted maximal effect
Method in brief: as §2

[13] = A CellTox Green Cytotoxicity Assay to monitor cytotoxicity in HepG2 cells - 0 hour (AID 1224882); further: nearly all actives have a fitted effect of over 35% in size; further: potency means the concentration at half of the fitted maximal effect
Method in brief: as §5

[14] = A CellTox Green Cytotoxicity Assay to monitor cytotoxicity in HEK293 cells - 8 hour (AID 1224884); further: nearly all actives have a fitted effect of over 35% in size; further: potency means the concentration at half of the fitted maximal effect
Method in brief: as §2

[15] = qHTS RealTime-Glo MT Cell Viability Assay in HEK293 cells - 24 hour (AID 1224886); further: top concentration of the series differs between compounds; nearly all actives have a fitted effect of over 50% in size
Method in brief: as §3

[16] = qHTS RealTime-Glo MT Cell Viability Assay in HEK293 cells - 8 hour (AID 1224887)
Method in brief: as §4

[17] = A CellTox Green Cytotoxicity Assay to monitor cytotoxicity in HEK293 cells - 16 hour (AID 1224888); further: nearly all actives have a fitted effect of over 35% in size
Method in brief: as §2

[18] = qHTS RealTime-Glo MT Cell Viability Assay in HepG2 cells - 0 hour (AID 1224889); further: nearly all actives have a fitted effect of over 50% in size
Method in brief: as §6

[19] = qHTS RealTime-Glo MT Cell Viability Assay in HepG2 cells - 16 hour (AID 1224885); further: nearly all actives have a fitted effect of over 50% in size
Method in brief: as §6

Row | Compound | outcome [1] | Potency [2] | outcome [3] | outcome [4] | max response [5] | Potency [6] | Potency [7] | outcome [8] | Potency [9] | Potency [10] | outcome [11] | Potency [12] | Potency [13] | Potency [14] | outcome [15] | outcome [16] | Potency [17] | outcome [18] | outcome [19]
1 | Cc1cccc(N)c1C | inactive | inactive | inactive | inactive | -0.402% (inactive) and 10.2% (inactive) | inactive | inactive | inactive | inactive | inactive | inactive | inactive | inactive | inactive | inactive | inactive | inactive | inactive | 
2 | CC(=O)/C=C/c1ccccc1 | inactive | inactive | inactive | inactive | 7.83% (inactive) and 3.04% (inactive) and 5.74% (inactive) | inactive | inactive | inactive | inactive | inactive | inactive | inactive | inactive | inactive | inactive | inactive | inactive | inactive | 
3 | C=CC(=O)OCC(CC)CCCC (stereo not drawn) | inactive | inactive | inactive | inactive | 13.3% (inactive) | inactive | inactive | inactive | inactive | inactive | inactive | inactive | inactive | inactive | inactive | inactive | inactive | inactive | inactive
4 | CNC(=O)O/N=C/C(C)(C)SC | inactive | inactive | inactive | inactive | 6.31% (inactive) and 4.21% (inactive) | inactive | inactive | inactive | inactive | inactive | inactive | inactive | inactive | inactive | inactive | inactive | inactive | inactive | inactive
5 | Cc1ccc(N=C=O)cc1N=C=O | inactive | inactive | inactive | inactive | 7.57% (inactive) and -22.1% (inactive) | inactive | inactive | inactive | inactive | inactive | inactive | inactive | inactive | inactive | inactive | inactive | inactive | inactive | 
6 | O=[N+]([O-])c1ccc(Cl)cc1 | inactive | inactive | inactive | inactive | 4.49% (inactive) and 2.44% (inactive) | inactive | inactive | inactive | inactive | inactive | inactive | inactive | inactive | inactive | inactive | inactive | inactive | inactive | inactive
7 | Cc1cccc(C)c1NC(=O)CN1CCCC1=O | inactive | inactive | inactive | inactive | 1.79% (inactive) and -7.42% (inactive) and 6.42% (inactive) | inactive | inactive | inactive | inactive | inactive | inactive | inactive | inactive | inactive | inactive | inactive | inactive | inactive | 
8 | OCC(O)CCl (stereo not drawn) | inactive | inactive | inactive | inactive | -3.2% (inactive) and 0.258% (inactive) | inactive | inactive | inactive | inactive | inactive | inactive | inactive | inactive | inactive | inactive | inactive | inactive | inactive | 
9 | O=[N+]([O-])c1cc([As](=O)(O)O)ccc1O | inactive | inactive | inactive | inactive | 6.64% (inactive) and -3.36% (inactive) and 2.24% (inactive) | inactive | inactive | inactive | inactive | inactive | inactive | inactive | inactive | inactive | inactive | inactive | inactive | inactive | 
10 | O=C(O)C(Br)Br | inactive | inactive | inactive | inactive | -0.855% (inactive) and 1.09% (inactive) | inactive | inactive | inactive | inactive | inactive | inactive | inactive | inactive | inactive | inactive | inactive | inactive | inactive | 
11 | C=CC(=O)OCCCCCC(C)C | inactive | inactive | inactive | inactive | -0.829% (inactive) and 3.33% (inactive) | inactive | inactive | inactive | inactive | inactive | inactive | inactive | inactive | inactive | inactive | inactive | inactive | inactive | 
12 | CC(C)c1cccc(C(C)C)c1O | inactive | 24.5 µM (active) and 43.6 µM (active) and inactive | inactive | inactive | -0.191% (inactive) and -2.39% (inactive) and 0.656% (inactive) |  | 43.6 µM (active) and inactive | inactive | 43.6 µM (active) and inactive | 43.6 µM (active) and inactive | inactive | 24.5 µM (active) and 43.6 µM (active) and inactive | inactive and 43.6 µM (active) | inactive and 43.6 µM (active) | inactive | inactive |  | inactive | inactive
